The results in this text go back to the supplement of paper PMC10933113.

Structures are written as SMILES. ± gives the uncertainty stated by the source.

The subject of the assay is THP-1. Nature of the assay: CD54 surface expression induction over DMSO control (% over DMSO); higher = stronger dendritic cell activation. The following applies: exposure time: 24 h. As to the method: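 hCLAT-like CD54 and CD86 surface expression on THP1 cells after 24 h exposure at a single concentration (highest non-cytotoxic concentration, or 100-200 µM if not cytotoxic). Flow cytometry (iQue) was run on 5,000 live cells.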
For `O=C(O)Cc1cc(I)c(Oc2cc(I)c(O)c(I)c2)c(I)c1` [Tetrac] (100 µM), the “CD54 surface expression induction” value is 8.45 ± 9.3.

With `CCN(CC)c1ccc(C(=O)c2ccccc2C(=O)O)c(O)c1` [2-[4-(Diethylamino)-2-hydroxybenzoyl]benzoic acid] (10 µM), the “CD54 surface expression induction” value is -5.88 ± 5.

For `C=CC(C)(CCC=C(C)C)OC(=O)CC(C)C` (stereo not given) [Linalyl isovalerate] (200 µM), the “CD54 surface expression induction” value was found to be 16.3 ± 11.

Take `CCOc1ccc2nc(S(N)(=O)=O)sc2c1` [Ethoxzolamide] (200 µM): the “CD54 surface expression induction” value came to 3.81 ± 6.

With `COc1cccc2c1C(=O)c1c(O)c3c(c(O)c1C2=O)C[C@@](O)(C(=O)CO)C[C@@H]3O[C@H]1C[C@H](N)[C@H](O[C@@H]2CCCCO2)[C@H](C)O1` [Pirarubicin*] (10 µM), the “CD54 surface expression induction” value is 263 ± 46.

On to `CCCCOCCOCCOCCO` [2-[2-(2-Butoxyethoxy)ethoxy]ethanol] (115 µM), for which the “CD54 surface expression induction” value amounted to 20.1 ± 15.

Consider `CC(=O)Oc1ccc(C2(c3ccc(OC(C)=O)cc3)C(=O)Nc3ccccc32)cc1` [Oxyphenisatin acetate] (100 µM), for which the “CD54 surface expression induction” value worked out at 9.56 ± 1.9.

As for `c1ccc(CCNc2nc(-c3ccccc3)cs2)cc1` [Fanetizole] (200 µM), the “CD54 surface expression induction” value was -4.51 ± 4.3.

As for `CC(C)(C)c1ccc(S)cc1` [4-tert-Butylbenzenethiol] (200 µM), the “CD54 surface expression induction” value was found to be 38.6 ± 14.

As to `O=C(Nc1ccccc1)c1cc(Cl)ccc1O` [5-Chlorosalicylanilide] (10 µM), the “CD54 surface expression induction” value is -4.26 ± 3.3.

Regarding `CO[C@@]12[C@H](COC(N)=O)C3=C(C(=O)C(C)=C(N)C3=O)N1C[C@@H]1N[C@@H]12` [Mitomycin C] (100 µM), the “CD54 surface expression induction” value is 55.6 ± 52.

Consider `Nc1nnc(-c2ccc([N+](=O)[O-])o2)o1` [2-Amino-5-(5-nitro-2-furyl)-1,3,4-oxadiazole] (10 µM), for which the “CD54 surface expression induction” value is -7.68 ± 3.2.

For the molecule `CCCCc1ccc2[nH]c(NC(=O)OC)nc2c1` [Parbendazole*] (200 µM), the “CD54 surface expression induction” value was determined as 262 ± 39.

`C=CC(=O)OCCn1c(=O)n(CCOC(=O)C=C)c(=O)n(CCOC(=O)C=C)c1=O` (10 µM): the “CD54 surface expression induction” value came to 3.33 ± 5.3.

For the molecule `C/C=C1\C(=O)C[C@H]2[C@@H]3CCC4=CC(=O)CC[C@]4(C)[C@H]3CC[C@]12C` [Guggulsterone Z] (100 µM), the “CD54 surface expression induction” value was -3.76 ± 3.3.

As to `CC1COc2ccccc2N1C(=O)C(Cl)Cl` (stereo not given) [Benoxacor] (10 µM), the “CD54 surface expression induction” value was 13.4 ± 3.8.

Regarding `COc1cc(C(C)C)c2c(c1)S(=O)(=O)N(COc1cc(=O)n3cccc(OCCN4CCCCC4)c3n1)C2=O` (100 µM), the “CD54 surface expression induction” value was found to be 61 ± 55.

On to `Nc1cc(Cl)c(O)c(Cl)c1` [4-Amino-2,6-dichlorophenol] (100 µM), for which the “CD54 surface expression induction” value was determined as 18 ± 2.

As to `CN(C)c1ccc(SC#N)cc1` [4-(Dimethylamino)phenylthiocyanate] (10 µM), the “CD54 surface expression induction” value was -9.74 ± 4.1.

On to `O=C(O)c1cccnc1Nc1cccc(C(F)(F)F)c1` [Niflumic acid] (100 µM), for which the “CD54 surface expression induction” value was -11.5 ± 10.

As for `CCCCCCCCCCCCCCCC[N+](C)(C)Cc1ccccc1` [Benzylhexadecyldimethylammonium chloride] (10 µM), the “CD54 surface expression induction” value stood at 20.1 ± 7.5.

Regarding `Clc1nc(C(Cl)(Cl)Cl)c(Cl)c(Cl)c1Cl` [2,3,4,5-Tetrachloro-6-(trichloromethyl)pyridine] (10 µM), the “CD54 surface expression induction” value is -4.98 ± 3.6.

Consider `CCN(CC)CCOc1ccc2c(c1)C(=O)c1cc(OCCN(CC)CC)ccc1-2` [Tilorone] (200 µM), for which the “CD54 surface expression induction” value worked out at 79.8 ± 17.

`COC(=O)CCCCCCCC(=O)OC` [Dimethyl nonanedioate] (200 µM): the “CD54 surface expression induction” value was -1.14 ± 2.1.

In the case of `O=C(Nc1ncc([N+](=O)[O-])s1)c1cccs1` [Tenonitrozole] (10 µM), the “CD54 surface expression induction” value is -7 ± 4.7.

`CCCCCCCCN` [n-Octylamine] (100 µM): the “CD54 surface expression induction” value is -6.09 ± 0.05.

As to `Nc1ncn([C@@H]2O[C@H](CO)[C@@H](O)[C@H]2O)c(=O)n1` [5-Azacytidine] (10 µM), the “CD54 surface expression induction” value was -4.02 ± 3.5.

Consider `NC(=S)NC(N)=S` [2,4-Dithiobiuret] (200 µM), for which the “CD54 surface expression induction” value amounted to 15.9 ± 2.6.

Regarding `CO[C@@H]1[C@H](OC(=O)/C=C/C=C/C=C/C=C/C(=O)O)CC[C@]2(CO2)[C@H]1[C@@]1(C)O[C@@H]1CC=C(C)C` [Fumagillin] (100 µM), the “CD54 surface expression induction” value amounted to 4.2 ± 4.4.

With `S=C(NC1CCCCC1)NC1CCCCC1` [N,N'-Dicyclohexylthiourea] (10 µM), the “CD54 surface expression induction” value was -7.65 ± 5.2.

As to `O=C(CCCCCCC(=O)Nc1ccccc1)NO` [Vorinostat (SAHA)] (100 µM), the “CD54 surface expression induction” value worked out at 4.99 ± 15.

For `COc1ccc(C(=O)/C(Br)=C\C(=O)O)cc1` [Cytembena] (200 µM), the “CD54 surface expression induction” value is 62.5 ± 6.9.

For `O=CC(=O)c1ccccc1` [Phenyl glyoxal] (100 µM), the “CD54 surface expression induction” value is -5.43 ± 7.7.

Turning to `CC(C)=CCOc1ccc(/C=C/C(=O)c2ccc(OCC=C(C)C)cc2OCC(=O)O)cc1` [Sofalcone] (100 µM), the “CD54 surface expression induction” value is -27.7 ± 3.9.

Turning to `Cc1c(C)n(CCN(C)C)c2ccc(C(=O)OCCN(C)C)cc12` [Amindocate] (100 µM), the “CD54 surface expression induction” value was -6.56 ± 2.9.

Turning to `CC(C)C[C@H](NC(=O)[C@H](Cc1ccccc1)NC(=O)c1cnccn1)B(O)O` [Bortezomib] (10 µM), the “CD54 surface expression induction” value is 28.8 ± 9.9.

Turning to `Clc1ccc(C(Cn2ccnc2)OCc2c(Cl)cccc2Cl)c(Cl)c1` (stereo not given) [Isoconazole] (100 µM), the “CD54 surface expression induction” value amounted to 56.6 ± 9.5.

For the molecule `O=C(OCc1ccccc1)c1ccc(O)cc1` [Benzylparaben] (100 µM), the “CD54 surface expression induction” value was -6.45 ± 0.19.

In the case of `C[n+]1cc2c3c(ccc2c2ccc4cc5c(cc4c21)OCO5)OCO3` [Sanguinarine] (10 µM), the “CD54 surface expression induction” value came to 36 ± 5.9.

As for `O=c1cc(-c2ccccc2)oc2cc(O)cc(O)c12` [Chrysin] (100 µM), the “CD54 surface expression induction” value was determined as 18.9 ± 1.4.
